What all share (test): protein-binding microarray (PBM); PBM: ~300 nM protein, 6 mM HEPES pH 7.8, 80 mM KCl, 0.5 mM EDTA, 0.5 mM EGTA, 6% glycerol, 35 ng/ul poly-dIdC, 1% milk, 1 h, room temperature; Ap Aiptasia and Nv Nematostella (sea anemones) / Co Capsaspora / Aq Amphimedon (sponge) / Dm Drosophila / Hu human; RHD is the Rel homology domain; high values mean tight binding
Holding throughout (settings): dsDNA, one strand shown

Assay [1] has as its target T1, GST-Nv-NF-kB (Cys allele) (Nematostella vectensis, UniProt E5G601 2-411).
T1 sequence: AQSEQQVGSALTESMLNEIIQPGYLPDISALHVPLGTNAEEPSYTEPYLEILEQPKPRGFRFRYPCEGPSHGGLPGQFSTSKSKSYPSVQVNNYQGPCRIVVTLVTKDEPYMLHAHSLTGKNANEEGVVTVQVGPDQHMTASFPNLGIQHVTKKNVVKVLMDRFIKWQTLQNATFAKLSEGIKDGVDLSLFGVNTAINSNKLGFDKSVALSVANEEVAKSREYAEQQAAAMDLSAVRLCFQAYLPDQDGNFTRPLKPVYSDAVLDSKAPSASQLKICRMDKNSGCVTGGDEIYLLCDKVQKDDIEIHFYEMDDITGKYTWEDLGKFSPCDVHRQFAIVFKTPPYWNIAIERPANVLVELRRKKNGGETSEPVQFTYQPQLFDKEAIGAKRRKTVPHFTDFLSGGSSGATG

In assay [2] the target is T2, GST-Nv-NF-kB (Ser allele) (Nematostella vectensis, UniProt A7UNT2 2-411).
T2 sequence: T1 sequence with Q21R, C66S, S207N, E215Q, V217A, E225K, A268E, D399E

Another assay deals with T3, GST-Dm-Relish (Drosophila melanogaster, UniProt Q94527 99-473).
T3 sequence: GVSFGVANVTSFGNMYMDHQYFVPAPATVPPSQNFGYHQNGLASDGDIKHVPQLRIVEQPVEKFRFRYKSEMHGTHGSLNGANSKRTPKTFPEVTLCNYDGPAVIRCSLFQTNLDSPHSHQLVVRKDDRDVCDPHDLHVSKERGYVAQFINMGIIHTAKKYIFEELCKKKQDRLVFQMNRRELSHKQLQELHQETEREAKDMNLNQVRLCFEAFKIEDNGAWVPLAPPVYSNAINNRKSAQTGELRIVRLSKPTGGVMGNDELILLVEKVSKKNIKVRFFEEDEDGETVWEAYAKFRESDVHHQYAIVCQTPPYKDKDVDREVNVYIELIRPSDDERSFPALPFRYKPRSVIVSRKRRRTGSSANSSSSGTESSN

The target of another assay is T4, GST-Aq-NF-kB (Amphimedon queenslandica, UniProt A9Y5G7 2-389).
T4 sequence: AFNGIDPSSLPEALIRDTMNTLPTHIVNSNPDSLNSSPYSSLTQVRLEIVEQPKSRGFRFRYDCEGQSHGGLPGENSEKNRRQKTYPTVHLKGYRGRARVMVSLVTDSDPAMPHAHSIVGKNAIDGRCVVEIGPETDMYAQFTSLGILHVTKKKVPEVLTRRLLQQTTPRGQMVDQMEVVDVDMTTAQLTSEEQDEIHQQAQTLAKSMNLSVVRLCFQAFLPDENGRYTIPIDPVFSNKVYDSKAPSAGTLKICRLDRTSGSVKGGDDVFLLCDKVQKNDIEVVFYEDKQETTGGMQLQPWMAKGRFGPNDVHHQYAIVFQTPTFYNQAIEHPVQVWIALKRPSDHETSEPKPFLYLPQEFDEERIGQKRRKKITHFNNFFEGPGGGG

The target in a further assay is GST-Hu-p50 (Homo sapiens, UniProt P19838 7-356).
For the next assay, the target named is T5, GST-Co-NF-kB (Capsaspora owczarzaki, UniProt F1ARL5 200-546).
T5 sequence: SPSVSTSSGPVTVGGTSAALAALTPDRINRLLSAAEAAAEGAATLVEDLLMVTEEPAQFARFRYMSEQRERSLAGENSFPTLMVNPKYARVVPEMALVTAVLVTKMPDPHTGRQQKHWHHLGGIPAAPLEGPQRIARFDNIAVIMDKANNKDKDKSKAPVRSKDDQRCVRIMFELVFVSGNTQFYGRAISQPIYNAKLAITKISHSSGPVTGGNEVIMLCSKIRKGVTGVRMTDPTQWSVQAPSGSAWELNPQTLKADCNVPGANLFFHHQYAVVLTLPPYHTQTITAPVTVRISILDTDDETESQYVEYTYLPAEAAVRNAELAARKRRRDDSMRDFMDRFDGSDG

The next assay addresses T6, GST-Ap-NF-kB RHD (Exaiptasia pallida (Aiptasia), UniProt A0A913YAJ5 2-422).
T6 sequence: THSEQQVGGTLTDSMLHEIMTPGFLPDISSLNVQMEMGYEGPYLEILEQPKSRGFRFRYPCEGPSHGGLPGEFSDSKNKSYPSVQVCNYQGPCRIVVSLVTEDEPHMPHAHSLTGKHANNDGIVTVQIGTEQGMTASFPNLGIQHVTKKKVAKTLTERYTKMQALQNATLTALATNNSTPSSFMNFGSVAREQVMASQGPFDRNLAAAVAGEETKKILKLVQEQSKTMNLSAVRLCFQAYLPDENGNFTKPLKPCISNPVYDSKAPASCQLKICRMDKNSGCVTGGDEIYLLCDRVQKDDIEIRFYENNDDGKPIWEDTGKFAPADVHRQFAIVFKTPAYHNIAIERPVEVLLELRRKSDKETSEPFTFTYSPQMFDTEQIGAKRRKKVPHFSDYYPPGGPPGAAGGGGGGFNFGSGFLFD

Numbering of substitutions follows the chain as printed.

Chain of GST-Hu-p50 (P19838 7-356): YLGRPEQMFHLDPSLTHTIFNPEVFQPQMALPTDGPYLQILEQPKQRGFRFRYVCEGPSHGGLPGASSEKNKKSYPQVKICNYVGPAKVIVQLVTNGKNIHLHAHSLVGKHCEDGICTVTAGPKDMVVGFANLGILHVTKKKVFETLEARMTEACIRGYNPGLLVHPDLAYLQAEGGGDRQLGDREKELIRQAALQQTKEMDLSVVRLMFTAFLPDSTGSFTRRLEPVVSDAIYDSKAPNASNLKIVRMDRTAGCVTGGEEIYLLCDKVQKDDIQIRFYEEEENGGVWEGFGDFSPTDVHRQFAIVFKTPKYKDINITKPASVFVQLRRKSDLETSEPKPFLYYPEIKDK

On to “CCGATTAACATCAGAAAATACCATGATGTTAATCGGGTCTTGATTCGCTTGACGCTGCTG”, for which the binding signal came to 1.12 z-score in assay [1]; 1.7 z-score in assay [2]; 3.11 z-score with GST-Dm-Relish; 1.58 z-score with GST-Aq-NF-kB; 1.63 z-score in the assay with GST-Hu-p50.
For the sequence “CCGATTAACATCAGTTTGGGAAATGATGTTAATCGGGTCTTGATTCGCTTGACGCTGCTG”, the binding signal in assay [1] worked out at 2.49 z-score; in assay [2] it was 2.26 z-score; in the assay with GST-Co-NF-kB, 2.36 z-score; with GST-Aq-NF-kB, 1.19 z-score; with GST-Hu-p50 it was 1.46 z-score.
For “CCGATTAACATCAAAATTTCCGGTGATGTTAATCGGGTCTTGATTCGCTTGACGCTGCTG”, the binding signal in assay [2] amounted to 1.02 z-score; in the assay with GST-Dm-Relish, 1.67 z-score; with GST-Aq-NF-kB it was 3.05 z-score; with GST-Hu-p50, 2.46 z-score.
“CCGATTAACATCAGTGGGAAACATGATGTTAATCGGGTCTTGATTCGCTTGACGCTGCTG”: the binding signal in assay [1] worked out at 1.93 z-score; in assay [2] it was 1.79 z-score; with GST-Co-NF-kB, 3.12 z-score; in the assay with GST-Aq-NF-kB, 2.03 z-score; with GST-Hu-p50, 1.25 z-score.
Consider “CCGATTAACATCAAAAAATTTTCTGATGTTAATCGGGTCTTGATTCGCTTGACGCTGCTG”, for which the binding signal in assay [2] is 1.98 z-score; with GST-Dm-Relish, 2.72 z-score; in the assay with GST-Aq-NF-kB, 1.49 z-score; with GST-Hu-p50 it was 2.15 z-score.
As to “CCGATTAACATCAAAAACTTTCCTGATGTTAATCGGGTCTTGATTCGCTTGACGCTGCTG”, the binding signal in assay [2] was 1.54 z-score; in the assay with GST-Dm-Relish it was 2.34 z-score; with GST-Aq-NF-kB, 2.68 z-score; with GST-Hu-p50, 1.25 z-score.
Turning to “CCGATTAACATCAAAAATTACCATGATGTTAATCGGGTCTTGATTCGCTTGACGCTGCTG”, the binding signal in assay [1] turned out to be 1.73 z-score; in assay [2] it was 3.14 z-score; with GST-Dm-Relish it was 3.14 z-score; with GST-Aq-NF-kB, 1.73 z-score; with GST-Hu-p50, 2.52 z-score.
In the case of “CCGATTAACATCAAAAAATTTCCTGATGTTAATCGGGTCTTGATTCGCTTGACGCTGCTG”, the binding signal in assay [2] came to 1.31 z-score; in the assay with GST-Dm-Relish it was 2.34 z-score; in the assay with GST-Aq-NF-kB, 2.22 z-score; with GST-Hu-p50, 2.27 z-score.
On to “CCGATTAACATCACCACCACCCCTGATGTTAATCGGGTCTTGATTCGCTTGACGCTGCTG”, for which the binding signal with GST-Ap-NF-kB RHD came out at 1.55 z-score; with GST-Co-NF-kB, 2.34 z-score; in the assay with GST-Dm-Relish, 1.39 z-score; with GST-Aq-NF-kB, 1.75 z-score; with GST-Hu-p50, 2.36 z-score.
With “CCGATTAACATCAAATTTCCGGGTGATGTTAATCGGGTCTTGATTCGCTTGACGCTGCTG”, the binding signal in assay [2] came out at 1.31 z-score; with GST-Co-NF-kB, 1.32 z-score; with GST-Aq-NF-kB it was 1.44 z-score; in the assay with GST-Hu-p50, 1.02 z-score.
Turning to “CCGATTAACATCAGAAAAATTCCTGATGTTAATCGGGTCTTGATTCGCTTGACGCTGCTG”, the binding signal was found to be 2.97 z-score with GST-Dm-Relish, 2.21 z-score with GST-Aq-NF-kB and 1.71 z-score with GST-Hu-p50.
For the sequence “CCGATTAACATCAAAAAGTTTCCTGATGTTAATCGGGTCTTGATTCGCTTGACGCTGCTG”, the binding signal in the assay with GST-Dm-Relish is 2.43 z-score; with GST-Aq-NF-kB, 1.68 z-score; in the assay with GST-Hu-p50, 1.42 z-score.
For the sequence “CCGATTAACATCAAGGTTTTTCCTGATGTTAATCGGGTCTTGATTCGCTTGACGCTGCTG”, the binding signal in assay [2] came out at 1.62 z-score; with GST-Dm-Relish, 3.17 z-score; in the assay with GST-Aq-NF-kB, 2.97 z-score; in the assay with GST-Hu-p50 it was 1.61 z-score.
Turning to “CCGATTAACATCAGGAAATTTACTGATGTTAATCGGGTCTTGATTCGCTTGACGCTGCTG”, the binding signal with GST-Dm-Relish amounted to 1.36 z-score; with GST-Aq-NF-kB it was 1.54 z-score; in the assay with GST-Hu-p50 it was 1.51 z-score.
As for “CCGATTAACATCAGGGGCCGTAATGATGTTAATCGGGTCTTGATTCGCTTGACGCTGCTG”, the binding signal was 1.66 z-score in the assay with GST-Ap-NF-kB RHD, 1.75 z-score in assay [1] and 2.32 z-score with GST-Aq-NF-kB.
On the same counts, the results for “CCGATTAACATCAAGCCTGTCCCTGATGTTAATCGGGTCTTGATTCGCTTGACGCTGCTG” are 2.01 z-score, 1.27 z-score and 1.77 z-score.
For “CCGATTAACATCAGGGGTCAGTATGATGTTAATCGGGTCTTGATTCGCTTGACGCTGCTG”, the values for the binding signal with GST-Ap-NF-kB RHD and in the assay with GST-Aq-NF-kB were 1.23 z-score and 1.09 z-score, respectively.

The values are drawn from publication PMC5700166.
